Laboratory results taken from PubChem BioAssay (NCATS).
Records with an inconclusive call do not appear. Calls of active or inactive are those of the source. Unless noted, calls come from the whole dose curve; as a rule, active = well fitted curve in the direction sought with a large enough effect; inconclusive = small, poorly fitted or top-dose-only effect, or another doubt; inactive = no such curve, though single readings can be large; an effect the other way counts as inactive or inconclusive.

Experiments:
[1] = molecular target: ATP-dependent 6-phosphofructokinase (Trypanosoma brucei brucei) (UniProt O15648); assay: qHTS Assay to Find Inhibitors of T. brucei phosphofructokinase: hit validation (AID 492961);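 note: luminescence reports ADP formed as PFK phosphorylates fructose-6-phosphate with ATP; series mostly up to about 51 µM; % is set by controls: 0 for no effect and ±100 for the full control effect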
Chain of ATP-dependent 6-phosphofructokinase (Trypanosoma brucei brucei) (O15648 whole entry, looked up): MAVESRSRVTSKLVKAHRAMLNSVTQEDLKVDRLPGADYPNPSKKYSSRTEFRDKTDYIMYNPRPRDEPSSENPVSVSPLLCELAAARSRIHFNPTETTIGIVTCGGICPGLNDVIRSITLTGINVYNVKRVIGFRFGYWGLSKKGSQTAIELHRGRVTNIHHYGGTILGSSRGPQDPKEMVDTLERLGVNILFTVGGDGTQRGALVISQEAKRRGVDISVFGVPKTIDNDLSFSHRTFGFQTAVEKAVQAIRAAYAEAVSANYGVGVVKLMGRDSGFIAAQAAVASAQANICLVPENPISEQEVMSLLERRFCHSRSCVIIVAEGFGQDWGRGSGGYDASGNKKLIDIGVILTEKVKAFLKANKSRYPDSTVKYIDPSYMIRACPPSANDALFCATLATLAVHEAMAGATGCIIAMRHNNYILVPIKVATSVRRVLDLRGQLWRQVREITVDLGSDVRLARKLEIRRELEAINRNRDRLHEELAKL
Outline: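 In this biochemical qHTS validation, titrated compounds were tested against 1.25 nM PFK with 0.1 mM ATP and 0.5 mM F6P. Percent activity came from controls lacking or containing enzyme.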

[2] = qHTS Assay for Identification of Small Molecule Inducers of Hypoxia Response (AID 2120; active = well fitted curve in the direction sought with a large enough effect in the signal ratio, with a control signal flat, not every such curve was filed as active; the % refers to the signal ratio; note: 0% is about no effect)
Outline: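 ME-180 HRE-bla cells plated in Opti-MEM/0.5% dialyzed FBS, rested 4-5 h, then dosed with compound titrations by pin tool. After 17 h at 37 degrees C, CCF4 dye loaded 2.5 h at RT; 460/530 nm ratio gave %Activity and AC50.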

[3] = molecular target: Ubiquitin carboxyl-terminal hydrolase 1 (Homo sapiens) (UniProt O94782); assay: Inhibitors of USP1/UAF1: Pilot qHTS (AID 504865);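 note: rhodamine fluorescence freed from ubiquitin-rhodamine substrate followed over time; top concentration of the series differs between compounds; % is set by controls: 0 for no effect and ±100 for the full control effect; nearly all actives have a fitted effect of over 35% in size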
Chain of Ubiquitin carboxyl-terminal hydrolase 1 (Homo sapiens) (O94782 whole entry, looked up): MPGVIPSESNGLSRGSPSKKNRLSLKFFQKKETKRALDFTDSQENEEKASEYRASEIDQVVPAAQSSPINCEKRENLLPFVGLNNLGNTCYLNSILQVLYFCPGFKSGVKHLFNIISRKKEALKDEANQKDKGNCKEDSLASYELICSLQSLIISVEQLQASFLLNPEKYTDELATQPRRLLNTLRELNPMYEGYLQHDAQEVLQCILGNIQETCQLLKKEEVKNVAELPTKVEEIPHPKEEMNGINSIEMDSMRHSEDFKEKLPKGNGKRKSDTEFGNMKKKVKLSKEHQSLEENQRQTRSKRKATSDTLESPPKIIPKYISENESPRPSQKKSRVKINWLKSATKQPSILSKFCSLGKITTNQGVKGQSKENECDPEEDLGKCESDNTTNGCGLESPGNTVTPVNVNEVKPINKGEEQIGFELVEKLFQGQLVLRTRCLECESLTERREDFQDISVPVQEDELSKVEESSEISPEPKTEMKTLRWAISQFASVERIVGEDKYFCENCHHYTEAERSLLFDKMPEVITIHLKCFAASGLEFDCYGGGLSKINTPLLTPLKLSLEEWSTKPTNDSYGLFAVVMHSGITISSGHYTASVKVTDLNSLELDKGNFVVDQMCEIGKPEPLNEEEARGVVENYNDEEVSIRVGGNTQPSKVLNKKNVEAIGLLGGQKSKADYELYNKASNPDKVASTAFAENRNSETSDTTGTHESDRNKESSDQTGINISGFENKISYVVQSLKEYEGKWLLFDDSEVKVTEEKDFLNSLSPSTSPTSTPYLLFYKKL
Outline: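 1nM USP1/UAF1 + cpd, 15 min RT; start w/ Ub-Rho 150nM final; kinetic FL 480/540 nm, 6 reads q60 s. Buffer 50mM HEPES pH 7.8, 0.5mM EDTA, 1mM TCEP, 0.01% Tween-20, 0.1 mg/ml BSA.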

[4] = molecular target: Estrogen receptor (Homo sapiens) (UniProt P03372); assay: qHTS assay for small molecule antagonists of estrogen receptor alpha signaling (AID 588513; active = well fitted curve in the direction sought with a large enough effect in the signal ratio, with a control signal flat, not every such curve was filed as active; the % refers to the signal ratio; note: % is set by controls: 0 for no effect and ±100 for the full control effect)
Chain of Estrogen receptor (Homo sapiens) (P03372 whole entry, looked up): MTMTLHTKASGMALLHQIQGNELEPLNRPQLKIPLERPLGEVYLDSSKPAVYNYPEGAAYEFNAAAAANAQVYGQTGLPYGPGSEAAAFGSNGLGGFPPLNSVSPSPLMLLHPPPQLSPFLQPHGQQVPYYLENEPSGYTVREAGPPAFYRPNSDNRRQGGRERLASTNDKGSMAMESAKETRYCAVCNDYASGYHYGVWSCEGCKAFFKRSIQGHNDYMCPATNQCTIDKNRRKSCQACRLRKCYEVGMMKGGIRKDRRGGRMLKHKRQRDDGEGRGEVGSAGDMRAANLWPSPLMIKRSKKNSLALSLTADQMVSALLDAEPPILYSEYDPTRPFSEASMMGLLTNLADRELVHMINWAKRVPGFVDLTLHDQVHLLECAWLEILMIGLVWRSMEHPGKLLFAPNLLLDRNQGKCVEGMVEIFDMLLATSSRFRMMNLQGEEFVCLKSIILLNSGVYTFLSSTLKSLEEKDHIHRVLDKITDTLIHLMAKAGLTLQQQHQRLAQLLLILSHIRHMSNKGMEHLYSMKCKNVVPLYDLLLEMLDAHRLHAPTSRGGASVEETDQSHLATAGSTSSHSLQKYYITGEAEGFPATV
Outline: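 Beta-lactamase reporter, antagonist mode, HEK 293 GripTite cells; 0.5nM E2 stimulus, 18 h, 37 C; CCF4 dye 2 h RT; fluorescence. IC50 and efficacy from Hill fits, normalized to E2 and DMSO.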

[5] = molecular target: Estrogen receptor (Homo sapiens) (UniProt P03372); assay: qHTS assay for small molecule agonists of estrogen receptor alpha signaling (AID 588514; calls by dose curve;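 note: 0% = vehicle only and 100% = reference agonist; nearly all actives have a fitted effect of over 70% in size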)
Outline: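 Cells were plated at 5000/well, incubated 4 hrs at 37 C, dosed with compound titration series, incubated 18 hrs at 37 C, loaded with CCF4 dye for 2 hrs at RT, then fluorescence was read.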

[6] = molecular target: Bile acid receptor (Homo sapiens) (UniProt Q96RI1); assay: qHTS assay for small molecule antagonists of farnesoid X receptor signaling (AID 588526; calls by dose curve; note: % is set by controls: 0 for no effect and ±100 for the full control effect)
Chain of Bile acid receptor (Homo sapiens) (Q96RI1 whole entry, looked up): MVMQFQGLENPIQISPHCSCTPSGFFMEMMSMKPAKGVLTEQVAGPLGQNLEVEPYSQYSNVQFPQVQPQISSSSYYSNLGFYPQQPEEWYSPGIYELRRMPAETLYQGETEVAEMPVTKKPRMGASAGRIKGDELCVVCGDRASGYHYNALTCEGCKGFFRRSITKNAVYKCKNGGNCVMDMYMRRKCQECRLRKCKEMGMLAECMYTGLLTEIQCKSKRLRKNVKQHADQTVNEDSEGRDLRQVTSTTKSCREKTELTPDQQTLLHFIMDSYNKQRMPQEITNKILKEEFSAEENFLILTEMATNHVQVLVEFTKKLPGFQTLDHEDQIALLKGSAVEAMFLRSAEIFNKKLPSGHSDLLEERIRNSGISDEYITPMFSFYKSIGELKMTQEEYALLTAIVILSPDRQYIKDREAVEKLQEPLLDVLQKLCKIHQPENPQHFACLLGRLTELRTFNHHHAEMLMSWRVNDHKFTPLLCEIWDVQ
Outline: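 Beta-lactamase reporter antagonist mode: HEK293T FXR-UAS-bla cells, titrated compound, CDCA stimulation, 16 h 37 C, CCF4 dye 2 h RT. Data normalized to CDCA 50 uM and DMSO; Hill-fit IC50.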

[7] = molecular target: Ferritin light chain (Equus caballus) (UniProt P02791); assay: qHTS Validation Assay for Identification of Novel General Anesthetics (AID 2323); note: series mostly up to about 77 µM; % is set by controls: 0 for no effect and ±100 for the full control effect
Chain of Ferritin light chain (Equus caballus) (P02791 2-175 limits assumed): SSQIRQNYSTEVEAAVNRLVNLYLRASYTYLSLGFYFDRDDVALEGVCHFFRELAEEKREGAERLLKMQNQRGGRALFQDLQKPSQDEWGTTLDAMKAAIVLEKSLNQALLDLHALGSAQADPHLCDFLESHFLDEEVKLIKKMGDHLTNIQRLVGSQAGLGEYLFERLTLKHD
Outline: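 10 uM horse-spleen apoferritin + 1-AMA (50% saturated, PBS); cpd pin-transferred, 10 min RT. Ex 380/Em 535 nm endpoint. Activity normalized between free 1-AMA and 1-AMA/apoferritin; 4-parameter Hill fit of concentration-response.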

[8] = molecular target: ATP-dependent DNA helicase Q1 (Homo sapiens) (UniProt P46063); assay: qHTS Validation Assay for Inhibitors of RecQ-Like Dna Helicase 1 (RECQ1) (AID 2353);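 note: plate controls were DMSO vehicle for no effect and enzyme-free control for full effect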
Outline: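 50 nM RECQ1T1 preincubated 15 min with compound in Tris pH 8.0 buffer with MgCl2, DTT, Tween-20 and 2.5 ug/ml poly(dI-dC); started with 200 nM TAMRA/BHQ-2 forked duplex and 2 mM ATP. Unwinding read as fluorescence (525/598 nm), two reads 2 h apart.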

[9] = Validation screen for small molecules that induce DNA re-replication in MCF 10A normal breast cells (AID 463097); note: 0% is about no effect; nearly all actives have a fitted effect of over 60% in size
Outline: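 250 MCF 10A cells/well; compound pin-transferred; 48 hr, 37 C, 5% CO2; Hoechst 40 min; imaged 405/500-530 nm. Hits = more high-intensity nuclei.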

[10] = Quantitative high throughput screen for delayed death inhibitors of the malarial parasite plastid, 96 hour incubation (AID 488745);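 note: luciferase-expressing P. falciparum in erythrocytes at 2% hematocrit and 0.1% parasitemia; series mostly up to about 29 µM; % is set by controls: 0 for no effect and ±100 for the full control effect; nearly all actives have a fitted effect of over 70% in size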
Outline: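 Infected erythrocytes were added to compound in Albumax-supplemented RPMI 1640 at 0.1% parasitemia and 2% hematocrit (final), incubated 96 h at 37 C under 5% CO2, then luciferase reagent was added and luminescence measured.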

[11] = Quantitative high throughput screen for delayed death inhibitors of the malarial parasite plastid, 48 hour incubation (AID 488752); note: % is set by controls: 0 for no effect and ±100 for the full control effect; nearly all actives have a fitted effect of over 65% in size
Outline: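 Readout is firefly luciferase luminescence from a reporter integrated into the parasite genome, with lower signal taken as inhibited growth. Infected red cells (0.1% parasitemia, 2% hematocrit final) are cultured with compound for one 48 h cycle at 37 C.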

[12] = molecular target: M-phase phosphoprotein 8 (Homo sapiens) (UniProt Q99549); assay: qHTS Validation Assay for Inhibitors for MPP8 Chromodomain Interactions with Methylated Histone Tails (AID 488949);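 note: AlphaScreen signal from MPP8 chromodomain bound to biotinylated H3K9me3 peptide; top concentration of the series differs between compounds; % is set by controls: 0 for no effect and ±100 for the full control effect; nearly all actives have a fitted effect of over 55% in size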
Chain of M-phase phosphoprotein 8 (Homo sapiens) (Q99549 whole entry, looked up): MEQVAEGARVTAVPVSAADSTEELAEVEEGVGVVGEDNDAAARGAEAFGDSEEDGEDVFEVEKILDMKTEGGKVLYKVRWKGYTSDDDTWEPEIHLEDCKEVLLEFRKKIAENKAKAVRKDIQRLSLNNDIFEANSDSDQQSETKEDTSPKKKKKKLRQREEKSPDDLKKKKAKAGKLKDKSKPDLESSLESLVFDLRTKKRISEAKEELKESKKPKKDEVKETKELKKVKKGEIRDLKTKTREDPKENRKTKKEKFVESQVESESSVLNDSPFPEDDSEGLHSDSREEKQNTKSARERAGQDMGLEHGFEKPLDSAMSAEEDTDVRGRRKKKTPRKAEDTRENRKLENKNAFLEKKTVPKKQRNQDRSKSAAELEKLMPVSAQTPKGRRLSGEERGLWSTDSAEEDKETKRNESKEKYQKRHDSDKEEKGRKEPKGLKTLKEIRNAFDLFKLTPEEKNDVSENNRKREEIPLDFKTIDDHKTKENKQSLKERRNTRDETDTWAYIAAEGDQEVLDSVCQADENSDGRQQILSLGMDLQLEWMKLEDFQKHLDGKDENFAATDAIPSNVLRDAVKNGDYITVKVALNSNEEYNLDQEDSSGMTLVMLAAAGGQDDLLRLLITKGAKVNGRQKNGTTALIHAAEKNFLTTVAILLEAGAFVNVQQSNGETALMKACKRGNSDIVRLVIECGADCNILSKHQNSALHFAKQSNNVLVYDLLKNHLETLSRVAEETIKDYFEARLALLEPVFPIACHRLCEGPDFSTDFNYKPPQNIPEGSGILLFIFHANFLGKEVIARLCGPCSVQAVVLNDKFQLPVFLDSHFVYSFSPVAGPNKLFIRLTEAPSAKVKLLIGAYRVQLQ
Outline: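 AlphaScreen read-out: streptavidin donor and nickel chelate acceptor beads (final 10 ug/mL), 30 min in the dark at RT. Complex of 50 nM MPP8 and 50 nM b-H3(1-18)K9me3 peptide had been exposed to compounds for 30 min beforehand.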

[13] = molecular target: Transient receptor potential cation channel subfamily V member 1 (Homo sapiens) (UniProt Q8NER1); assay: HTS Assay for Compounds that Act as Enhancers of the Vanilloid Receptor 1 (AID 488979); note: 0% is about no effect
Outline: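 Calcium influx kinetics via Fluo-8 (480/520 nm) in TRPV1-expressing cells, 2000/well cultured overnight at 35.5C. Compound-alone read 3 min (agonist phase), followed by EC20 capsaicin challenge for 2 min (enhancer phase).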

[14] = molecular target: Thyrotropin receptor (Homo sapiens) (UniProt P16473); assay: qHTS Assay for Antagonists of the Thyroid Stimulating Hormone Receptor (AID 488980); note: series mostly up to about 58 µM; 0% is about no effect
Outline: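 TSHR-HEK293 cells; 70 uM RO 20-1724 PDE inhibitor; compound + EC80 TSH (4 nM final); anti-cAMP cryptate antibody/cAMP-d2 in lysis buffer, 30 min RT; HTRF 665/620 nm read.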

[15] = molecular target: Thyrotropin-releasing hormone receptor (Homo sapiens) (UniProt P34981); assay: qHTS for Small Molecule Agonists and Allosteric Enhancers of Human TRH Receptor: Validation Screen for Agonists (AID 493127;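 active = calcium activation more than 3 SD above the typical response in the agonist read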;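 note: intracellular calcium rise by fluo-8 fluorescence before TRH EC20 addition; 0% is about no effect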); conditions: TRH receptor agonist cell assay; at 2 µM; active compounds read high
Chain of Thyrotropin-releasing hormone receptor (Homo sapiens) (P34981 whole entry, looked up): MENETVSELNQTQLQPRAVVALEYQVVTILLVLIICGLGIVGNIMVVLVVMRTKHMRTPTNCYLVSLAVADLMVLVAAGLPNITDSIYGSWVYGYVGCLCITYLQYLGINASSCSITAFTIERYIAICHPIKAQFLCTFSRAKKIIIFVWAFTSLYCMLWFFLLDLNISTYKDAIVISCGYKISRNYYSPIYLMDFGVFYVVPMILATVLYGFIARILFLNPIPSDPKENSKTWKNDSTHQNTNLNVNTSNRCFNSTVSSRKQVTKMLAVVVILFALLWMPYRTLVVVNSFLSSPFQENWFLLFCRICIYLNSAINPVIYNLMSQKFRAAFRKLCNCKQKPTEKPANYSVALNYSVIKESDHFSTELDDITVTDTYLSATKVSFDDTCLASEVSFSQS
Outline: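 Cells 2000/well, 10% FCS, 18 h 33.5C/5% CO2 → fluo-8 Ca dye, RT 30 min–1.5 h → FDSS baseline 10 × 1 s → compound added → 230 cycles (1 s/cycle) agonist mode. TRH controls.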

[16] = molecular target: Galactokinase (Homo sapiens) (UniProt P51570); assay: qHTS Validation Assay for Inhibitors of Human Galactokinase (GALK) (AID 493189); note: 0% is about no effect
Outline: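 Luminescence from leftover ATP (Kinase-Glo Plus, 10 min) served as read-out after a 1 h room-temperature reaction of 5 nM GALK, 100 uM galactose and 35 uM ATP at pH8.0.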

[17] = Validation screen for small molecules that induce DNA re-replication in SW480 colon adenocarcinoma cells (AID 504364); note: 0% is about no effect
Outline: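 250 cells/well; compound pinned in; 48 hr, 37 C, 5% CO2; Hoechst added, 40 min; nuclear fluorescence imaged, 405 ex / 500-530 em; re-replication scored as increase in high-intensity nuclei.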

[18] = molecular target: Androgen receptor (Homo sapiens) (UniProt P10275); assay: qHTS assay for small molecule agonists of androgen receptor signaling (AID 588515; active = well fitted curve in the direction sought with a large enough effect in the signal ratio, with a control signal flat; the % refers to the signal ratio; note: % is set by controls: 0 for no effect and ±100 for the full control effect); conditions: AR-UAS-bla HEK293, beta-lactamase ratio, agonist 16 h; active compounds read high
Chain of Androgen receptor (Homo sapiens) (P10275 whole entry, looked up): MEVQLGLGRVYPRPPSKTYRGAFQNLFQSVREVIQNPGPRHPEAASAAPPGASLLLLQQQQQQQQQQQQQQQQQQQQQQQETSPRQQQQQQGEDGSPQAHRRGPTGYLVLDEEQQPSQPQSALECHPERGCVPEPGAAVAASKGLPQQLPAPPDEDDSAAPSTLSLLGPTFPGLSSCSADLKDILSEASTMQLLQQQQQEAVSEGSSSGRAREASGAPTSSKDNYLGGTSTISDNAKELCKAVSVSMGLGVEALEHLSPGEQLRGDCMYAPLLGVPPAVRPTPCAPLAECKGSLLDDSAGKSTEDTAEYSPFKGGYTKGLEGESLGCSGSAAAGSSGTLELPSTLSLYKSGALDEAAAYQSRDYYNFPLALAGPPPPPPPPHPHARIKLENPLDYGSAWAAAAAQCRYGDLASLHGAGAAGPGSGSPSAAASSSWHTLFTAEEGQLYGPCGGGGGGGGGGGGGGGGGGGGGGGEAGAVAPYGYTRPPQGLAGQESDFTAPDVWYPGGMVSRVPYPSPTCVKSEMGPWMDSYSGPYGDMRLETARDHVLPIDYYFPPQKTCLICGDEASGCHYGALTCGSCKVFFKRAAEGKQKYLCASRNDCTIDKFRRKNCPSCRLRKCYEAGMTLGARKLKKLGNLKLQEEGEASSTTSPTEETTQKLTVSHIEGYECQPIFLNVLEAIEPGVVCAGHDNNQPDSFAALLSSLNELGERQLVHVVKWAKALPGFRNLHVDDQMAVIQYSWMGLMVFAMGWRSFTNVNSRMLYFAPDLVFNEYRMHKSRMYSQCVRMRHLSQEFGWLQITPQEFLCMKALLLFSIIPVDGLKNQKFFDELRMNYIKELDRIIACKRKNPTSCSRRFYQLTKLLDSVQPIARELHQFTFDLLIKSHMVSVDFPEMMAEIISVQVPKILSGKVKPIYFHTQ
Outline: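 EC50 and efficacy came from Hill fits of titrations (up to 92 uM) normalized to 30 nM R1881 as 100% and DMSO as 0%. Compound exposure was 16 h at 37 C on AR-UAS-bla HEK293 cells, with a 405/460/530 nm CCF4 fluorescence read.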

[19] = molecular target: Androgen receptor (Homo sapiens) (UniProt P10275); assay: qHTS assay for small molecule antagonists of androgen receptor signaling (AID 588516; active = well fitted curve in the direction sought with a large enough effect in the signal ratio, with a control signal flat, not every such curve was filed as active; the % refers to the signal ratio; note: % is set by controls: 0 for no effect and ±100 for the full control effect)
Outline: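 HEK293 AR-UAS-bla cells, 10% dialyzed FBS medium; cpd titration + R1881 10 nM final, 16 h 37 C; CCF4 2 h RT; FRET ratio; IC50/efficacy via Hill fit.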

COc1cc(C(=O)NCCCCCC(=O)O)cc(OC)c1OC
inactive: outcome [1]

O=C(O)CNC(=O)c1ccccc1I
inactive: outcome [1]

CCN(CC)C(=O)c1cccc(C)c1
inactive: outcome [2] | Potency [3] | outcome [4] | outcome [5] | outcome [6]

Cc1cccc(C)c1NC(=O)CC12CCCN1CCC2
inactive: outcome [1]

CC(=O)Nc1cccc(O)c1
inactive: outcome [2] | outcome [1] | Potency [3] | outcome [4] | outcome [5]

CCCCCC(N)=O
inactive: outcome [2] | outcome [1] | Potency [3]

CC(=O)Nc1ccc(C(=O)O)cc1
inactive: outcome [2] | outcome [1] | Potency [3] | outcome [4] | outcome [5]

FC(F)(F)C(Cl)Br (stereo not drawn)
inactive: outcome [2] | outcome [1] | Potency [3] | outcome [4] | outcome [5]

CC(=O)SC[C@@H](Cc1ccccc1)C(=O)NCC(=O)OCc1ccccc1
inactive: outcome [1]

CC(=O)Nc1ccccc1
inactive: outcome [2] | Potency [3] | outcome [4] | outcome [5] | outcome [6]

NC(N)=NCCN1CCCCCCC1
inactive: outcome [1]

Cc1c(NC(=O)c2cccnc2)c(=O)n(-c2ccccc2)n1C
inactive: outcome [1]

CN1C(C)(C)CCCC1(C)C
inactive: outcome [7] | outcome [8] | outcome [9] | outcome [10] | outcome [11] | outcome [12] | outcome [13] | outcome [14] | activation [15] 0.688% | outcome [16] | outcome [17] | Potency [3]

COc1ccc(O)cc1
inactive: outcome [2] | outcome [1] | activation [18] -4.19% | outcome [19]

NC(N)=NS(=O)(=O)c1ccc(N)cc1
inactive: outcome [1]

CCCCCCCC(=O)OCC(COC(=O)CCCCCCC)OC(=O)CCCCCCC
inactive: outcome [2] | outcome [1] | outcome [4] | outcome [5] | outcome [6]

CC(=O)OCC(COC(C)=O)OC(C)=O
inactive: outcome [2] | outcome [1] | Potency [3]

O=C1C(c2[nH]c3ccccc3c2O)=Nc2ccccc21
inactive: outcome [2] | outcome [6]

CN1CCN(C(=O)C2CCCCC2)CC1
inactive: outcome [1]

C=CCNC(N)=S
inactive: outcome [2]
